Results reported in PubChem BioAssay (NCATS).
Results filed as inconclusive are left out. The source made the active and inactive calls. Unless noted, calls come from the whole dose curve; as a rule, active = well fitted curve in the direction sought with a large enough effect; inconclusive = small, poorly fitted or top-dose-only effect, or another doubt; inactive = no such curve, though single readings can be large; an effect the other way counts as inactive or inconclusive.

Legend:
[1] = qHTS Assay for Lipid Storage Modulators (AID 1519; calls by dose curve; for activity change, negative = inhibition: % is set by controls: 0 for no effect and ±100 for the full control effect); conditions: Drosophila S3 cells, BODIPY lipid droplet/cell ratio, laser cytometry, cells loaded with oleic acid
Summary of the method: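 Cells seeded at 5,000 per well were treated with compounds over a concentration series and loaded with oleic acid (400 uM, as added). Lipid droplet fluorescence (488 nm excitation, 500-530 nm channel) was read by laser-scanning cytometry and normalized to 20 uM Triacsin C.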

[2] = target: Ubiquitin carboxyl-terminal hydrolase 1 (Homo sapiens) (UniProt O94782); test: Inhibitors of USP1/UAF1: Pilot qHTS (AID 504865); conditions: purified USP1/UAF1, Ub-rhodamine cleavage fluorescence; series mostly up to 114 µM;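 note: rhodamine fluorescence freed from ubiquitin-rhodamine substrate followed over time; top concentration of the series differs between compounds; % is set by controls: 0 for no effect and ±100 for the full control effect; nearly all actives have a fitted effect of over 35% in size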
Chain of Ubiquitin carboxyl-terminal hydrolase 1 (Homo sapiens) (O94782 whole entry, looked up): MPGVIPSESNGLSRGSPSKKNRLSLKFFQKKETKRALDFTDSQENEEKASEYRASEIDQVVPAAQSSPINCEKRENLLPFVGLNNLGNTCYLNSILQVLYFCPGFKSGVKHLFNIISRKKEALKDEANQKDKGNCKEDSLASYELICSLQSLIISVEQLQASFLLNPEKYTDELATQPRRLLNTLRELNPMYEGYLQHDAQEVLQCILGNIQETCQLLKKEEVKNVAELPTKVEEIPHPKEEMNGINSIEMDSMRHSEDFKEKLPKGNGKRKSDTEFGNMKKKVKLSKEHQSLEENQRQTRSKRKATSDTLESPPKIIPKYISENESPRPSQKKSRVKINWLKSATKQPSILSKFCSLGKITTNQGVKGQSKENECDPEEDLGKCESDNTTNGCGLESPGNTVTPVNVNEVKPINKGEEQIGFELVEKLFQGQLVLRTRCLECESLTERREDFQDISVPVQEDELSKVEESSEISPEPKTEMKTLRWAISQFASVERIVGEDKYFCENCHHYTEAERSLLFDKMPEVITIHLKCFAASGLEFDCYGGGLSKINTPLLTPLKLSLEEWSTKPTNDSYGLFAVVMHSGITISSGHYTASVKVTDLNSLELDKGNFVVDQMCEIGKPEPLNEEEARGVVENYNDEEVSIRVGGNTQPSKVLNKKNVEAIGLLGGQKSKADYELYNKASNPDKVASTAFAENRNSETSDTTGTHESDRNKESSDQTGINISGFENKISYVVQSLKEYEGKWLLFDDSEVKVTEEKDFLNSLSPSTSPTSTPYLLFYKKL
Summary of the method: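 1nM USP1/UAF1 + cpd, 15 min RT; start w/ Ub-Rho 150nM final; kinetic FL 480/540 nm, 6 reads q60 s. Buffer 50mM HEPES pH 7.8, 0.5mM EDTA, 1mM TCEP, 0.01% Tween-20, 0.1 mg/ml BSA.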

[3] = target: ATP-dependent 6-phosphofructokinase (Trypanosoma brucei brucei) (UniProt O15648); test: qHTS Assay to Find Inhibitors of T. brucei phosphofructokinase: hit validation (AID 492961);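 note: luminescence reports ADP formed as PFK phosphorylates fructose-6-phosphate with ATP; % is set by controls: 0 for no effect and ±100 for the full control effect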; conditions: T. brucei PFK, ADP-Glo luminescence; series mostly up to 24.3 µM
Chain of ATP-dependent 6-phosphofructokinase (Trypanosoma brucei brucei) (O15648 whole entry, looked up): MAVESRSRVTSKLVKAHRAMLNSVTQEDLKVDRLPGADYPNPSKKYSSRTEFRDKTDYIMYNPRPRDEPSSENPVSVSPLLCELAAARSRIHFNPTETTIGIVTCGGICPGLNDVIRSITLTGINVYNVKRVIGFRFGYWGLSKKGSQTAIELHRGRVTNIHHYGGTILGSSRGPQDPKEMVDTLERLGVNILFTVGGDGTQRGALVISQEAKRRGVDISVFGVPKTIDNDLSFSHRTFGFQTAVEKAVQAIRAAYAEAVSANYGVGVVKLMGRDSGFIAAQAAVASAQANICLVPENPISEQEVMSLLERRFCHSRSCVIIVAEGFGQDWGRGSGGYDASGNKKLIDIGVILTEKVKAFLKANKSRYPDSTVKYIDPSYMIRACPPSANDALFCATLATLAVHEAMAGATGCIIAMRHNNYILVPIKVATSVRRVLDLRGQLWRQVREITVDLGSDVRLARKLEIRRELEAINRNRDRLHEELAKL
Summary of the method: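 Compounds titrated; %activity normalized to 0x and 1x enzyme controls, curve-fitted. Readout: ADP-Glo luminescence after 45 min room-temperature reaction of 1.25 nM PFK, 0.1 mM ATP, 0.5 mM F6P, pH 8.0.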

[4] = target: Luciferin 4-monooxygenase (Photinus pyralis) (UniProt P08659); test: Biochemical firefly luciferase enzyme assay for NPC (AID 624030);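 note: purified P. pyralis luciferase at 10 nM with luciferin and ATP substrate; 0% = DMSO and -100% = full luciferase inhibition by PTC124 control; nearly all actives have a fitted effect of over 70% in size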; conditions: purified P. pyralis luciferase, luminescence, 5 min; series mostly up to 24.9 µM
Chain of Luciferin 4-monooxygenase (Photinus pyralis) (P08659 whole entry, looked up): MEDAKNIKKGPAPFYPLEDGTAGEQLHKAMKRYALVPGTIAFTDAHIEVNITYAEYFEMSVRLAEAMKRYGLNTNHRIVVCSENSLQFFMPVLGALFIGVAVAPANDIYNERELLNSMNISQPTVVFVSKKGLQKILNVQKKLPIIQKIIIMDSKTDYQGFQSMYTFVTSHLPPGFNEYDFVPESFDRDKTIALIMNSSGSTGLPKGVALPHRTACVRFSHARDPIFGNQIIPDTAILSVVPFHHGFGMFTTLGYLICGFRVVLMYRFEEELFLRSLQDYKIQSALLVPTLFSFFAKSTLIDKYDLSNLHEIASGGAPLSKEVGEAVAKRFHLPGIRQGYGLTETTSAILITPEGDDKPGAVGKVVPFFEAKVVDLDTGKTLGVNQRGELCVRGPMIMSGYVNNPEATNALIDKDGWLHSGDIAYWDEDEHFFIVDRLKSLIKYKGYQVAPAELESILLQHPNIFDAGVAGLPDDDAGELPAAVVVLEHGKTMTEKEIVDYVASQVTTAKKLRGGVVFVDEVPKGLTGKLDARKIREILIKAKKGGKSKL
Summary of the method: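 Purified P. pyralis luciferase at 10 nM in 50 mM Tris Acetate (final), luminescence read within 5 minutes of enzyme addition to compounds. Activity normalised to PTC124 versus DMSO; concentration-response curves classed by r2, magnitude and activity.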

[5] = qHTS profiling for inhibitors of Plasmodium falciparum proliferation (AID 504749); note: nearly all actives have a fitted effect of over 60% in size; note: potency is the fitted concentration of half-maximal effect;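 for activity, negative = inhibition: 0% = DMSO vehicle and full inhibition = artemisinin control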; conditions: P. falciparum in erythrocytes, SYBR Green DNA, 72 h
Summary of the method: (§1)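 SYBR Green fluorescence (ex 485 nm, em 535 nm) reports parasite DNA after 72 h compound exposure of infected red cells at 0.3% parasitemia, 2.5% hematocrit; signal normalized to 0.29 uM artemisinin and vehicle wells.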

3D7 = test: as above; conditions: P. falciparum in erythrocytes, SYBR Green DNA, 72 h; series mostly up to 12.8 µM
Summary of the method: as §1

AS120 = test: as above; conditions: P. falciparum in erythrocytes, SYBR Green DNA, 72 h; series mostly up to 12.8 µM
Summary of the method: as §1

C2A = test: as above; conditions: P. falciparum in erythrocytes, SYBR Green DNA, 72 h; series mostly up to 12.8 µM
Summary of the method: as §1

CP185 = test: as above; conditions: P. falciparum in erythrocytes, SYBR Green DNA, 72 h; series mostly up to 12.8 µM
Summary of the method: as §1

CP191 = test: as above; conditions: P. falciparum in erythrocytes, SYBR Green DNA, 72 h; series mostly up to 12.8 µM
Summary of the method: as §1

CP192 = test: as above; conditions: P. falciparum in erythrocytes, SYBR Green DNA, 72 h; series mostly up to 12.8 µM
Summary of the method: as §1

CP217 = test: as above; conditions: P. falciparum in erythrocytes, SYBR Green DNA, 72 h; series mostly up to 12.8 µM
Summary of the method: as §1

CP238 = test: as above; conditions: P. falciparum in erythrocytes, SYBR Green DNA, 72 h; series mostly up to 12.8 µM
Summary of the method: as §1

CP247 = test: as above; conditions: P. falciparum in erythrocytes, SYBR Green DNA, 72 h; series mostly up to 12.8 µM
Summary of the method: as §1

CP250 = test: as above; conditions: P. falciparum in erythrocytes, SYBR Green DNA, 72 h; series mostly up to 12.8 µM
Summary of the method: as §1

CP262 = test: as above; conditions: P. falciparum in erythrocytes, SYBR Green DNA, 72 h; series mostly up to 12.8 µM
Summary of the method: as §1

ECU = test: as above; conditions: P. falciparum in erythrocytes, SYBR Green DNA, 72 h; series mostly up to 12.8 µM
Summary of the method: as §1

FAB9 = test: as above; conditions: P. falciparum in erythrocytes, SYBR Green DNA, 72 h; series mostly up to 12.8 µM
Summary of the method: as §1

HB3 = test: as above; conditions: P. falciparum in erythrocytes, SYBR Green DNA, 72 h; series mostly up to 12.8 µM
Summary of the method: as §1

SC27B = test: as above; conditions: P. falciparum in erythrocytes, SYBR Green DNA, 72 h; series mostly up to 12.8 µM
Summary of the method: as §1

[6] = measured here: cell count channel max response
[7] = measured here: lipid channel max response
[8] = at 28.7 µM (top of the series), parasite line A
[9] = at 28.7 µM (top of the series), parasite line B

Nc1ncn([C@H]2O[C@@H](CO)[C@@H](O)[C@@H]2O)c(=O)n1
-7.83%: max response [1, 7]
inactive: activity change, negative = inhibition ([1]; at 25.7 µM (top of the series)) -7.35% | Potency [2]
-3.14%: max response [1, 6]

COC(=O)C1=C(C)NC(C)=C(C(=O)OCCN(C)Cc2ccccc2)[C@H]1c1cccc([N+](=O)[O-])c1
inactive: activity change, negative = inhibition ([1]; at 25.7 µM (top of the series)) 0.376%
-13.6%: max response [1, 7]
-15.5%: max response [1, 6]

CC1(C)S[C@@H]2[C@H](NC(=O)[C@@H](N)c3ccccc3)C(=O)N2[C@H]1C(=O)O[C@H]1OC(=O)c2ccccc21
-27.2%: max response [1, 6]
-29.9%: max response [1, 7]
inactive: activity change, negative = inhibition ([1]; at 25.7 µM (top of the series)) -2.68% | outcome [3] | Potency [4] | activity, negative = inhibition ([5]; at 12.8 µM (top of the series), parasite line A) 9.34% | activity, negative = inhibition ([5]; at 12.8 µM (top of the series), parasite line B) 6.7% | Potency (3D7) | Potency (AS120) | Potency (C2A) | Potency (CP185) | Potency (CP191) | Potency (CP192) | Potency (CP217) | Potency (CP238) | Potency (CP247) | Potency (CP250) | Potency (CP262) | Potency (ECU) | Potency (FAB9) | Potency (HB3) | Potency (SC27B)

CC1CCC(C(C)C)C(=O)C1 (stereo not drawn)
14.2%: max response [1, 7]
inactive: activity change, negative = inhibition ([1]; at 57.5 µM (top of the series)) 1.11% | outcome [3] | Potency [2] | Potency [4] | activity, negative = inhibition [5, 8] 0.527% | activity, negative = inhibition [5, 9] 15.7% | Potency (3D7) | Potency (AS120) | Potency (C2A) | Potency (CP185) | Potency (CP191) | Potency (CP192) | Potency (CP217) | Potency (CP238) | Potency (CP247) | Potency (CP250) | Potency (CP262) | Potency (ECU) | Potency (FAB9) | Potency (HB3) | Potency (SC27B)
11.5%: max response [1, 6]

C/C1=C2N=C(/C=C3N=C(/C(C)=C4\[N-]C(C)(C5N=C1C(C)(CCC(=O)NCC(C)OP(=O)([O-])O[C@H]1C(O)C(n6cnc7cc(C)c(C)cc76)O[C@@H]1CO)C5CC(N)=O)C(C)(CC(N)=O)C4CCC(N)=O)C(C)(CC(N)=O)C\3CCC(N)=O)C(C)(C)C/2CCC(N)=O.[CH2-]C1OC(n2cnc3c(N)ncnc32)C(O)C1O.[Co] (stereo partly drawn)
inactive: activity change, negative = inhibition ([1]; at 57.5 µM (top of the series)) 3.3% | outcome [3] | Potency [4] | activity, negative = inhibition [5, 8] 4.62% | activity, negative = inhibition [5, 9] 4.58% | Potency (3D7) | Potency (AS120) | Potency (C2A) | Potency (CP185) | Potency (CP191) | Potency (CP192) | Potency (CP217) | Potency (CP238) | Potency (CP247) | Potency (CP250) | Potency (CP262) | Potency (ECU) | Potency (FAB9) | Potency (HB3) | Potency (SC27B)
22.1%: max response [1, 6]
29.7%: max response [1, 7]

COc1c(O)cc(O)cc1O
3.65%: max response [1, 6]
inactive: activity change, negative = inhibition ([1]; at 57.5 µM (top of the series)) -1.6% | Potency [2]
4.87%: max response [1, 7]

COc1ccc2cc1Oc1ccc(cc1)CC1c3c(cc4c(c3Oc3cc5c(cc3OC)CCN(C)C5C2)OCO4)CCN1C (stereo not drawn)
inactive: activity change, negative = inhibition ([1]; at 57.5 µM (top of the series)) 10.7% | outcome [3] | Potency [4]
active: Potency ([5]; parasite line A) 8.91 µM | Potency ([5]; parasite line B) 10 µM | Potency (3D7) 11.2 µM | Potency (AS120) 3.98 µM | Potency (C2A) 11.2 µM | Potency (CP185) 7.94 µM | Potency (CP191) 5.01 µM | Potency (CP217) 8.91 µM | Potency (CP238) 7.08 µM | Potency (CP247) 5.62 µM | Potency (CP262) 8.49 µM | Potency (ECU) 8.91 µM | Potency (HB3) 7.08 µM | Potency (SC27B) 7.08 µM
5.9%: max response [1, 6]
21%: max response [1, 7]

O=C1OC(CO)C(O)C(O)C1O (stereo not drawn)
26.8%: max response [1, 7]
17.3%: max response [1, 6]
inactive: activity change, negative = inhibition ([1]; at 57.5 µM (top of the series)) 6.29% | outcome [3] | Potency [2] | Potency [4] | activity, negative = inhibition [5, 8] 11.9% | activity, negative = inhibition [5, 9] -2.03% | Potency (3D7) | Potency (AS120) | Potency (C2A) | Potency (CP185) | Potency (CP191) | Potency (CP192) | Potency (CP217) | Potency (CP238) | Potency (CP247) | Potency (CP250) | Potency (CP262) | Potency (ECU) | Potency (FAB9) | Potency (HB3) | Potency (SC27B)

NC(C(=O)O)[C@@H]1CC(Cl)=NO1 (stereo partly drawn)
active: Potency ([5]; parasite line A) 1.26 µM | Potency ([5]; parasite line B) 2.82 µM | Potency (3D7) 1 µM | Potency (AS120) 1.78 µM | Potency (C2A) 1.12 µM | Potency (CP185) 2.82 µM | Potency (CP191) 2.51 µM | Potency (CP192) 3.38 µM | Potency (CP217) 1.12 µM | Potency (CP238) 2.82 µM | Potency (CP247) 3.16 µM | Potency (CP250) 2.82 µM | Potency (CP262) 4.26 µM | Potency (ECU) 2.24 µM | Potency (FAB9) 2.82 µM | Potency (HB3) 1.78 µM | Potency (SC27B) 1.41 µM
inactive: activity change, negative = inhibition ([1]; at 57.5 µM (top of the series)) 6.89% | outcome [3] | Potency [2] | Potency [4]
16.9%: max response [1, 6]
29%: max response [1, 7]

CC(C)C1CCC(C(=O)NC(Cc2ccccc2)C(=O)O)CC1 (stereo not drawn)
inactive: activity change, negative = inhibition ([1]; at 57.5 µM (top of the series)) 5.23% | outcome [3] | Potency [2] | Potency [4] | activity, negative = inhibition [5, 8] -12% | activity, negative = inhibition [5, 9] 8.36% | Potency (3D7) | Potency (AS120) | Potency (C2A) | Potency (CP185) | Potency (CP191) | Potency (CP192) | Potency (CP217) | Potency (CP238) | Potency (CP247) | Potency (CP262) | Potency (ECU) | Potency (FAB9) | Potency (HB3) | Potency (SC27B)
2.86%: max response [1, 6]
10.2%: max response [1, 7]

NCC1CCC(N)C(O[C@@H]2C(O)[C@H](O[C@H]3OC(CO)C(O)C(N)C3O)[C@@H](N)C[C@H]2N)O1 (stereo partly drawn)
28.1%: max response [1, 6]
44.9%: max response [1, 7]
inactive: activity change, negative = inhibition ([1]; at 57.5 µM (top of the series)) 9.66% | outcome [3] | Potency [2] | Potency [4] | activity, negative = inhibition [5, 8] 7.73% | activity, negative = inhibition [5, 9] 10.2% | Potency (3D7) | Potency (AS120) | Potency (C2A) | Potency (CP185) | Potency (CP191) | Potency (CP192) | Potency (CP217) | Potency (CP238) | Potency (CP247) | Potency (CP250) | Potency (CP262) | Potency (ECU) | Potency (FAB9) | Potency (HB3) | Potency (SC27B)
